Measured values from PubChem BioAssay (NCATS).
Values joined by “and” are separate entries in the source; they are usually repeats but may differ in a detail not shown here. Equal values may be shown once. Results filed as inconclusive are left out. Active and inactive are the calls of the source. Unless noted, calls follow the shape of the dose curve; as a rule, active = well fitted curve in the direction sought with a large enough effect; inconclusive = small, poorly fitted or top-dose-only effect, or another doubt; inactive = no such curve, though single readings can be large; an effect the other way counts as inactive or inconclusive.

Columns and labels:
[1] = AP1 Signaling Pathway (AID 357; active = well fitted curve in either direction with a large enough effect, not every such curve was filed as active;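 also: ME-180 reporter cells stimulated with EGF at its EC50 level; % is scaled to controls: 0 for no effect and ±100 for the full control effect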); details: ME-180 AP-1-bla reporter, EGF-induced, beta-lactamase ratio, 5 h
Outline: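 A ratiometric CCF4 readout (405 nm excitation; 460 and 530 nm emission) quantified AP-1-driven beta-lactamase in ME-180 cells after 5 h with compound and EC50 EGF; AC50 values were derived for activators and inhibitors.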

[2] = target: Cytochrome P450 1A2 (Homo sapiens) (UniProt P05177); assay: p450-cyp1a2 (AID 410; calls by dose curve; also: potency is read from the fitted curve at half-maximal effect); details: recombinant CYP1A2, luciferin-ME demethylation, luminescence; series mostly up to 57 µM
Sequence of Cytochrome P450 1A2 (Homo sapiens) (P05177 whole entry, looked up): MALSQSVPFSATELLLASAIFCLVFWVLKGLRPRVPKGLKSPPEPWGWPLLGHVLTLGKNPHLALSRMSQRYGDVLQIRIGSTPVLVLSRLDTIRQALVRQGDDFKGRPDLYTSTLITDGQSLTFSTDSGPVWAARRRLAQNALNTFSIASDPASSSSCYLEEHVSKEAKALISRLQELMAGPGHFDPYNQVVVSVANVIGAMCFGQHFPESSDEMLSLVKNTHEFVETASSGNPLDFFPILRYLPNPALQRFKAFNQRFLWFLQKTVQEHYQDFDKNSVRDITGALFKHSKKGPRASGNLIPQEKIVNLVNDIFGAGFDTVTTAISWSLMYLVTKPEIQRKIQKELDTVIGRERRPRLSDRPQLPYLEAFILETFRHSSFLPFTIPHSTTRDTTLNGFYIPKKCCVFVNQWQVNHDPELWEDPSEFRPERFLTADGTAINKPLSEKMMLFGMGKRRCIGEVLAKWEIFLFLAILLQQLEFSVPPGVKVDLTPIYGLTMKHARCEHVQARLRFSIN
Outline: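 Luminescent demethylation readout: Luciferin-ME (100uM, equal to Km) turned over by 20nM CYP1A2 for 60 min at room temperature after NADPH regeneration addition, following 10 min compound preincubation. Normalization used 57 uM furafylline as full inhibition.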

[3] = NFAT Signaling Pathway (AID 444; active = well fitted curve in either direction with a large enough effect, not every such curve was filed as active;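 also: carbachol stimulus at about its EC50 of 1 µM final; % is scaled to controls: 0 for no effect and ±100 for the full control effect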); details: Jurkat NFAT-bla M1, carbachol, beta-lactamase ratio, 5 h
Outline: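 Jurkat cells carrying an NFAT-driven β-lactamase reporter and co-transfected muscarinic M1 receptor were treated with compound plus carbachol (1 uM final, an EC50 level) for 5 h at 37 °C. CCF4 loading followed for 1 h at RT; 460/530 nm ratio gave %activity.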

[4] = Stat Signaling Pathway (AID 446; active = well fitted curve in either direction with a large enough effect, not every such curve was filed as active;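 also: ME-180 cervical cancer cells given 40 pM IL-6 alongside compound; SIE-controlled beta-lactamase reporter measured as 460/530 nm FRET emission ratio; % is scaled to controls: 0 for no effect and ±100 for the full control effect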); details: ME-180 (cervical carcinoma) SIE beta-lactamase reporter, IL-6 stimulated, 5 h; at 17.2 µM (top of the series)
Outline: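 Normalization used AC90 stimulation (300 pM IL-6) and AC90 inhibition (125 nM pan-JAK inhibitor at 40 pM IL-6). The underlying signal is SIE-driven beta-lactamase in ME-180 cells after 5 h IL-6 exposure with compound.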

[5] = target: Glucocorticoid receptor (Homo sapiens) (UniProt P04150); assay: GR-GFP Redistribution (AID 450;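 active = compounds whose dose series gives a full or clear partial fitted curve of increased nuclear translocation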; also: potency is read from the fitted curve at half-maximal effect); details: U2OS GR-GFP nuclear translocation, laser cytometry, 2 h
Sequence of Glucocorticoid receptor (Homo sapiens) (P04150 whole entry, looked up, the tested form may be a part): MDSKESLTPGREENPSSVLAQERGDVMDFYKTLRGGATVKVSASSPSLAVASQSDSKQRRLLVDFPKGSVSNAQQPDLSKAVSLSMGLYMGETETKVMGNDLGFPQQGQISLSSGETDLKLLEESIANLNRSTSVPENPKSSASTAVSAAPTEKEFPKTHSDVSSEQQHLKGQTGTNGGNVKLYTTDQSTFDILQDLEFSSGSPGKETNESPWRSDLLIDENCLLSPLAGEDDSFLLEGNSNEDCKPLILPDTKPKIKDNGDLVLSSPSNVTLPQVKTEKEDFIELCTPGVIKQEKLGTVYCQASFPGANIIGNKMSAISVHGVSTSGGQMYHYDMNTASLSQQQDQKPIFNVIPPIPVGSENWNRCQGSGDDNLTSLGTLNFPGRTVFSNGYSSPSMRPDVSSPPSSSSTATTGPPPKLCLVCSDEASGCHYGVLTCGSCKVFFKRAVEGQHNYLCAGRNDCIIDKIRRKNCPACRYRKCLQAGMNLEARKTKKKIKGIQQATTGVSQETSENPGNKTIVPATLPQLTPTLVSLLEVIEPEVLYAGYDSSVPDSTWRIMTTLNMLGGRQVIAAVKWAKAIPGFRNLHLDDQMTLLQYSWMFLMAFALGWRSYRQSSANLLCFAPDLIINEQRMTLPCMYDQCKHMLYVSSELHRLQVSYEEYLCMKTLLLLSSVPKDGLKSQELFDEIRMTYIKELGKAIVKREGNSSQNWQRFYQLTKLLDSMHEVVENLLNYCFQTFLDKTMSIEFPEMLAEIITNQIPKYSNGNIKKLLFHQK

[6] = target: Glucocorticoid receptor (Homo sapiens) (UniProt P04150); assay: GR-EFC Redistribution (AID 451; calls by dose curve; also: potency is read from the fitted curve at half-maximal effect); details: CHO-K1 GR-EFC translocation, beta-gal luminescence, 2 h
Outline: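 CHO-K1 cells stably expressing nuclear-localized β-gal enzyme acceptor and GR fused C-terminally to the enzyme donor fragment; ligand-driven nuclear translocation restores β-gal by complementation. Compounds titrated up to 46 uM final, 2 h at 37 °C; luminescence read.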

[7] = target: Mitogen-activated protein kinase 10 (Mus musculus) (UniProt Q61831); assay: JNK3 AlphaScreen Assay (AID 530; active = well fitted curve in either direction with a large enough effect, not every such curve was filed as active;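 also: kinase came from lysate of stimulated human HepG2 cells; signal reports phosphorylation of biotinylated GST-cJun 1-79 at Ser73 with 10 µM ATP; % is scaled to controls: 0 for no effect and ±100 for the full control effect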); details: JNK3 lysate, c-Jun phosphorylation; series mostly up to 57.1 µM
Outline: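 Phosphorylation of biotinylated GST-cJun(1-79) at Ser73 is measured by AlphaScreen proximity luminescence. Enzyme is JNK3 in HepG2 lysates activated with interleukin-1beta and tumor necrosis factor alpha; ATP is 10 uM final.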

[8] = target: 3',5'-cyclic-AMP phosphodiesterase 4B (Homo sapiens) (UniProt Q07343); assay: qHTS Assay for Inhibitors of PDE-IV (AID 607; active = well fitted activation curve with a large enough effect in the main read-out, with a control signal flat, not every such curve was filed as active; also: % of control where 0% means no effect); details: HEK293 ACTOne CNG channel cells, membrane potential fluorescence; series mostly up to 22.9 µM
Sequence of 3',5'-cyclic-AMP phosphodiesterase 4B (Homo sapiens) (Q07343 whole entry, looked up): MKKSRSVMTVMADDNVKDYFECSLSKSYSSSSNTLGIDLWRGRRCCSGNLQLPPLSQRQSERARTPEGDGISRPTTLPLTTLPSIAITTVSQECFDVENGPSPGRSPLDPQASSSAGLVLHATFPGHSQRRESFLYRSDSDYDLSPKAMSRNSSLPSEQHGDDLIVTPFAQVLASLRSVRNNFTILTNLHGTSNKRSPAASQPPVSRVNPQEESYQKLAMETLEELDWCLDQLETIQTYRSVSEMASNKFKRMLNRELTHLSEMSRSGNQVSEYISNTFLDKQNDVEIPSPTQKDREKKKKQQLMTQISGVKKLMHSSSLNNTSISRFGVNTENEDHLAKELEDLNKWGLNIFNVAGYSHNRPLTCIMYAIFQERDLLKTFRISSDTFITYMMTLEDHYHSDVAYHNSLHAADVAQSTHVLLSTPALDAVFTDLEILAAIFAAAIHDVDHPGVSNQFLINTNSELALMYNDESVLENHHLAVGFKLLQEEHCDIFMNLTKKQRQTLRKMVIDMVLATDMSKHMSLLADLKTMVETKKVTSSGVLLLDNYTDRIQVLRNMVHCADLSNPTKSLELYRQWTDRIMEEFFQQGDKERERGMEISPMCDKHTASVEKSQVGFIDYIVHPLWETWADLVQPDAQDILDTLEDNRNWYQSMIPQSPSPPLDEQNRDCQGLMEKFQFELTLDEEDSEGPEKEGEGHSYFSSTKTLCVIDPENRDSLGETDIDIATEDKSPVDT
Outline: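 HEK293 ACTOne cells with CNG channel (1000/well), endogenous PDE4; membrane potential dye, compounds up to 22.9 uM final. Fluorescence Ex 535/Em 590; RO 20-1724 (100 uM final) as reference.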

[9] = target: Guanine nucleotide-binding protein G(i) subunit alpha-1 (Homo sapiens) (UniProt P63096); assay: qHTS Assay for Inhibitors of RGS12 GoLoco Motif Activity (Green Fluorophore) (AID 879); details: Galphai1/FITC-RGS12 GoLoco peptide, fluorescence polarization; series mostly up to 57.1 µM;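 also: 0% = labeled peptide with Gαi1 and full inhibition = labeled peptide alone without protein; negative values mean loss of peptide binding seen as reduced polarization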
Outline: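 A drop in FITC polarization marked displacement of the FITC-tagged RGS12 GoLoco peptide (10 nM) from Gαi1 (50 nM). Compounds were incubated 10 min at room temperature in Tris pH 7.5 buffer containing 150 mM NaCl, 0.1 mM GDP and 0.05% NP40; unlabeled peptide titration served as control.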

[10] = target: Cytochrome P450 2C9 (Homo sapiens) (UniProt P11712); assay: qHTS Assay for Inhibitors and Substrates of Cytochrome P450 2C9 (AID 883); details: recombinant CYP2C9, luciferin-H luminescence, 60 min; series mostly up to 57.1 µM; also: % is scaled to controls: 0 for no effect and ±100 for the full control effect; nearly all actives have a fitted effect of over 60% in size
Sequence of Cytochrome P450 2C9 (Homo sapiens) (P11712 whole entry, looked up): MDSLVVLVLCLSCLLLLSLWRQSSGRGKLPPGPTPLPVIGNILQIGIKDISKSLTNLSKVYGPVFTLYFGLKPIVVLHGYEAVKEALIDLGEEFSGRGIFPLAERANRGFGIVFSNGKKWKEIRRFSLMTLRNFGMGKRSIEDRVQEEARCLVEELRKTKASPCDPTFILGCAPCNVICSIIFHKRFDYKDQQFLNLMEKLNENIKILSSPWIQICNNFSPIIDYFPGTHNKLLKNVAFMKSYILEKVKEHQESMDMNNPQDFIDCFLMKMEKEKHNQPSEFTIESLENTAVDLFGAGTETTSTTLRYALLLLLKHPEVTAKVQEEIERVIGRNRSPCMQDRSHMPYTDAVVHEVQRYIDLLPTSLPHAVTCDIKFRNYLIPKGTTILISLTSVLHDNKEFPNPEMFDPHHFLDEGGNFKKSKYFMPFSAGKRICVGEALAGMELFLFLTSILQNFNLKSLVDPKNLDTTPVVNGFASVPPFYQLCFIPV
Outline: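 CYP2C9 deoxyluciferin hydroxylation, 37C, 60 min with NADPH regeneration; 10nM enzyme, 100uM Luciferin-H (KM). Glo detection reagent stopped reaction; luminescence normalized to sulphaphenazole (57uM) full inhibition.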

[11] = target: Cytochrome P450 3A4 (Homo sapiens) (UniProt P08684); assay: qHTS Assay for Activators of Cytochrome P450 3A4 (AID 885); details: recombinant CYP3A4, Luciferin-PPXE luminescence, 60 min; series mostly up to 57.1 µM; also: nearly all actives have a fitted effect of over 65% in size
Sequence of Cytochrome P450 3A4 (Homo sapiens) (P08684 whole entry, looked up): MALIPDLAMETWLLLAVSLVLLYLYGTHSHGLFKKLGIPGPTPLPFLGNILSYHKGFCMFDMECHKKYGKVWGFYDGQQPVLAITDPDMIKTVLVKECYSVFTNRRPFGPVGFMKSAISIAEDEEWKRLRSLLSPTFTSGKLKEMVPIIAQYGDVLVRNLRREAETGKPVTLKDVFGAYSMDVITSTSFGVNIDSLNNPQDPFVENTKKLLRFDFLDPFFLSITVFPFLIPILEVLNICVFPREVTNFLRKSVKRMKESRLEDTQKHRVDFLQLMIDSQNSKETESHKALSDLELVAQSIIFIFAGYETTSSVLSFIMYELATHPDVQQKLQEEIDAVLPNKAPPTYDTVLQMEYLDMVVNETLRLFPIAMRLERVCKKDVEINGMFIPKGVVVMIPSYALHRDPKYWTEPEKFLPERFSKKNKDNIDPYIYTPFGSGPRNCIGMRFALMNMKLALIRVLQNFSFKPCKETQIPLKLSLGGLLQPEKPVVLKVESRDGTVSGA
Outline: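 Human CYP3A4 dealkylates Luciferin-PPXE to luciferin, which luciferase detection converts to light. Substrate was at its KM (25uM), buffer 200mM KPO4, reaction 60 min at RT.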

[12] = target: Cytochrome P450 2D6 (Homo sapiens) (UniProt P10635); assay: qHTS Assay for Inhibitors and Substrates of Cytochrome P450 2D6 (AID 891); details: recombinant CYP2D6, luciferin-ME EGE luminescence; series mostly up to 57.1 µM; also: potency is read from the fitted curve at half-maximal effect; nearly all actives have a fitted effect of over 60% in size
Sequence of Cytochrome P450 2D6 (Homo sapiens) (P10635 whole entry, looked up): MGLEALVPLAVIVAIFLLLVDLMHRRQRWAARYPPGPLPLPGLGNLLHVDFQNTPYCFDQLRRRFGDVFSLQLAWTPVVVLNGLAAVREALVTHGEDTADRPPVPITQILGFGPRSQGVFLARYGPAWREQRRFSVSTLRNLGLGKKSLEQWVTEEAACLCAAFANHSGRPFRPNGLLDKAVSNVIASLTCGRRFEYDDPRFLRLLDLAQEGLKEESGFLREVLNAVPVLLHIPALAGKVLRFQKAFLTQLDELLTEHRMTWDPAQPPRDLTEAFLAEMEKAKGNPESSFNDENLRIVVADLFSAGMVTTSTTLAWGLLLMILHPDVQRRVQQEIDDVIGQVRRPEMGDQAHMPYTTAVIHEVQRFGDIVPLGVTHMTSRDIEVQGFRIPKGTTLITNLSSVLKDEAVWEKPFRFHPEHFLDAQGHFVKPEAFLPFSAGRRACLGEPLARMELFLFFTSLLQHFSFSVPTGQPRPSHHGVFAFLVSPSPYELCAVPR
Outline: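 Luminescent read-out of luciferin formed by 5 nM human CYP2D6 demethylating 30 uM Luciferin-ME EGE (Km level) over 60 min at room temperature after NADPH regeneration addition. Data normalized to full inhibition by 1.43 uM quinidine.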

[13] = target: Cytochrome P450 2C19 (Homo sapiens) (UniProt P33261); assay: qHTS Assay for Inhibitors and Substrates of Cytochrome P450 2C19 (AID 899); details: recombinant CYP2C19, luciferin-H EGE luminescence; series mostly up to 57.1 µM; also: potency is read from the fitted curve at half-maximal effect; nearly all actives have a fitted effect of over 60% in size
Sequence of Cytochrome P450 2C19 (Homo sapiens) (P33261 whole entry, looked up): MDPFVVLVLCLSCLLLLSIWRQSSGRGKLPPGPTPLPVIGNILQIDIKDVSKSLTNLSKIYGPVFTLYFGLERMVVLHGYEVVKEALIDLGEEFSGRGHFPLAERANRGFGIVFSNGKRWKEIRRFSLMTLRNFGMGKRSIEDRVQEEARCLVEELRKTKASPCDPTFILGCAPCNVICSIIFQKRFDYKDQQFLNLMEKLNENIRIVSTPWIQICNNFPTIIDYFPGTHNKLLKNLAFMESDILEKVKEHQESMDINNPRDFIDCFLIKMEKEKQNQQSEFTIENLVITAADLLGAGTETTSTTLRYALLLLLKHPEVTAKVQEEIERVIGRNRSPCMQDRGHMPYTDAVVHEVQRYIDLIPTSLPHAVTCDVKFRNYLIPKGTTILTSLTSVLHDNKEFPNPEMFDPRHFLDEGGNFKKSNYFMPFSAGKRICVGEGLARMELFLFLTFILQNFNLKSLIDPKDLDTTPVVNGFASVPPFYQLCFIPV
Outline: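 In 50mM KPO4, the reaction held 5nM enzyme and KM-level (10uM) Luciferin-H EGE; it ran 60 min at 37C after NADPH regeneration and a 10 min compound preincubation. Luminescence values were scaled to 57uM ketoconazole as complete inhibition.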

[14] = qHTS Assay for Identification of Small Molecule Agonists for Thrombopoietin (TPO) Signaling Pathway (AID 917); details: TPO signaling pathway reporter cells, agonist qHTS, stimulated with TPO at its EC50; series mostly up to 38.5 µM; also: % is scaled to controls: 0 for no effect and ±100 for the full control effect
Outline: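 Human TPO receptor–transfected Ba/F3 cells (murine, IL-3-dependent) in IL-3-deficient medium; compounds plus TPO at EC50, 26 pM final; 24 hrs, 37 C; GpIIb-luciferase luminescence after 10 min RT detection.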

[15] = target: Muscarinic acetylcholine receptor M1 (Rattus norvegicus) (UniProt P08482); assay: qHTS Assay for Antagonists of Acetylcholine Muscarinic M1 Receptor: Measurement of IP-One Response (AID 944); details: CHO-M1 cells, IP-One HTRF, antagonist mode; series mostly up to 46.1 µM; also: nearly all actives have a fitted effect of over 75% in size
Sequence of Muscarinic acetylcholine receptor M1 (Rattus norvegicus) (P08482 whole entry, looked up): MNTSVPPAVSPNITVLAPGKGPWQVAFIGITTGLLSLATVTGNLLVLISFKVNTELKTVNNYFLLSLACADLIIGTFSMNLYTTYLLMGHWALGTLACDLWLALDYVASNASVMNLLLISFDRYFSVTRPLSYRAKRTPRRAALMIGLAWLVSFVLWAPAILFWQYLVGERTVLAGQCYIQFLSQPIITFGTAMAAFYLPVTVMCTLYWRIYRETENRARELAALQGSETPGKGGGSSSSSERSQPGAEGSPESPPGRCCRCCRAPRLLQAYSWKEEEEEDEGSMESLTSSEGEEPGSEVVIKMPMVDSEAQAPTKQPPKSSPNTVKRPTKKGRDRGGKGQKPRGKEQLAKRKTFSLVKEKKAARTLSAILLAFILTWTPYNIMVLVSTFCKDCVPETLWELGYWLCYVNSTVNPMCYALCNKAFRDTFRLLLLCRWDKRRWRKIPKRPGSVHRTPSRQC
Outline: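 IP1 accumulation measured via TR-FRET between d2-IP1 and Eu-cryptate anti-IP1 antibody after carbachol (200 nM, EC80) stimulation for 30 min; rat M1-transfected CHO cells received compound 10 min before agonist.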

[16] = target: Pyruvate kinase (Leishmania mexicana) (UniProt Q27686); assay: qHTS Validation Assay for Inhibitors of Leishmania Mexicana Pyruvate Kinase (AID 945);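 also: 0% = DMSO only neutral control wells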; details: purified L. mexicana pyruvate kinase, enzyme activity, E451W mutant enzyme; series mostly up to 57.5 µM
Sequence of Pyruvate kinase (Leishmania mexicana) (Q27686 2-499 E452W): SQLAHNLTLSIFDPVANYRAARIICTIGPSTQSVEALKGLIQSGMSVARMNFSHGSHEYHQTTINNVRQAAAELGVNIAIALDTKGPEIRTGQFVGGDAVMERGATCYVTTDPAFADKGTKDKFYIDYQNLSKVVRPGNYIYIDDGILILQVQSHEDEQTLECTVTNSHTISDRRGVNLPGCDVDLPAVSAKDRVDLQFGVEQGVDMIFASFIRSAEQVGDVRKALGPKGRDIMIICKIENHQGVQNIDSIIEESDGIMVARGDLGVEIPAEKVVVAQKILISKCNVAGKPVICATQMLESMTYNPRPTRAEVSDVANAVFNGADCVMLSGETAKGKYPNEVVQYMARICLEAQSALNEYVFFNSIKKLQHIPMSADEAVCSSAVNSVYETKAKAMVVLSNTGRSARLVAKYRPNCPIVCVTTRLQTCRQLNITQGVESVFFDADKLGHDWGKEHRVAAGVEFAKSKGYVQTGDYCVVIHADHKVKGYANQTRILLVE
Outline: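 Purified LmPYK (E451W mutant, 0.2 nM) was incubated 1 h at room temperature with 0.5 mM PEP and 0.1 mM ADP in 50 mM imidazole pH 7.2, 50 mM KCl, 7 mM MgCl2; ATP formed was read by PKLight luminescence, normalized to DMSO wells.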

[17] = target: Alpha-galactosidase A (Homo sapiens) (UniProt P06280); assay: Counterscreen for Glucocerebrosidase Inhibitors: qHTS Assay for Human alpha-Galactosidase at pH 4.5 (AID 992); details: purified enzyme, fluorogenic substrate; series mostly up to 76.9 µM; also: 0% is about no effect
Outline: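 Steps: enzyme (2 nM final), then compound across 0.7 nM to 77 uM, then 80 uM fluorogenic galactopyranoside substrate; incubate 20 min at room temperature; quench at pH 10; measure fluorescence at 365/440 nm.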

[18] = target: alpha-glucosidase (Oryza sativa, rice) (UniProt Q653V4); assay: Counterscreen for Glucocerebrosidase Inhibitors: qHTS Assay for Rice alpha-Glucosidase at pH 5.0 (AID 997); details: rice alpha-glucosidase enzyme activity; series mostly up to 76.9 µM;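 also: 0% = full activity with enzyme and -100% = basal without enzyme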
Outline: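 Endpoint fluorogenic assay at pH 5.0: compounds (0.7 nM to 77 uM) titrated against 4 nM rice enzyme and 400 uM 4-MU-alpha-glucoside for 20 min at room temperature; NaOH/glycine stop, read ex 365/em 440 nm, Hill-fitted AC50.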

[19] = qHTS Assay for Lipid Storage Modulators (AID 1519; calls by dose curve); details: Drosophila S3 cells, BODIPY lipid droplet/cell ratio, laser cytometry, cells loaded with oleic acid
Outline: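 Cells seeded at 5,000 per well were treated with compounds over a concentration series and loaded with oleic acid (400 uM, as added). Lipid droplet fluorescence (488 nm excitation, 500-530 nm channel) was read by laser-scanning cytometry and normalized to 20 uM Triacsin C.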

[20] = target: DNA dC->dU-editing enzyme APOBEC-3G (Homo sapiens) (UniProt Q9HC16); assay: qHTS for inhibitors of Vif-A3G interactions: Validation (AID 588379); details: Vif-A3G protein interaction assay; series mostly up to 46.1 µM; also: 0% is about no effect
Outline: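 Yellow fluorescence (Ex 488, Em 500-530) of Vif-coexpressing HeLa A3G-eYFP cells, scanned by Acumen cytometer, reports blocked A3G degradation. Cells plated at 700/well overnight at 37 deg C before compound addition, then a further overnight compound incubation at 37 deg C.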

[21] = tested on: Zika virus NS2B-NS3 protease; assay: Primary screen GU AMC qHTS for Zika virus inhibitors (AID 1347154); details: Zika NS2B-NS3 unlinked protease, AMC fluorogenic substrate; series mostly up to 54.1 µM;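 also: 0% = no-inhibitor control and -100% = no-enzyme control; nearly all actives have a fitted effect of over 70% in size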
Outline: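 Unlinked Zika NS2B hydrophilic domain/NS3 protease domain noncovalent complex (25 nM final) in 10 mM Tris-HCl pH 8.0, 0.01% Tween 20, with AMC peptide substrate. Fluorescence (ex 340, em 450 nm) change over 15 min, room temperature; percent inhibition fitted to 4-parameter Hill equation.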

[22] = target: Rap guanine nucleotide exchange factor 3 (Homo sapiens) (UniProt O95398); assay: Confirmatory qHTS for agonist of cAMP-regulated guanine nucleotide exchange factor 3 (EPAC1) (AID 1645881); details: EPAC1 Rap1B BODIPY-GDP exchange fluorescence, 100% = cAMP control response; series mostly up to 154 µM;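 also: EPAC1 catalysed release of BODIPY-GDP from Rap1B seen as fluorescence loss; nearly all actives have a fitted effect of over 75% in size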
[23] = target: Rap guanine nucleotide exchange factor 4 (Homo sapiens) (UniProt Q8WZA2); assay: Confirmatory qHTS for agonist of cAMP-regulated guanine nucleotide exchange factor 4 (EPAC2) (AID 1645884); details: EPAC2 GEF activity, Rap1B-BODIPY-GDP fluorescence, percent relative to cAMP agonist control; series mostly up to 154 µM;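 also: nucleotide exchange releases bodipy-GDP from Rap1 and this lowers its fluorescence; % is scaled to controls: 0 for no effect and ±100 for the full control effect; nearly all actives have a fitted effect of over 65% in size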

COc1ccccc1N1CCN(C[C@@H](O)COc2cccc3ccccc23)CC1
inactive: activity change, negative = inhibition ([1]; at 17.2 µM (top of the series)) 4.94% | activity change, negative = inhibition ([1]; at 38 µM (top of the series)) 2.88% | activity change, negative = inhibition ([3]; at 17.2 µM (top of the series)) -8.94% | activity change, negative = inhibition ([3]; at 38 µM (top of the series)) -1.67% | activity, negative = inhibition [4] -4.93% | Potency [5] > 46 µM and > 20.6 µM | Potency [6] > 46 µM and > 20.6 µM | Potency [7] | Potency [8] | outcome [9] | Potency [10] | Potency [11] | Potency [14] | Potency [15] | Potency [16] | outcome [17] | outcome [18] | activity change, negative = inhibition ([19]; at 25.7 µM (top of the series)) -0.494% | Potency [20] | Potency [21] | outcome [22] | outcome [23]
active: Potency [2] 20 µM and 31.6 µM | Potency [12] 794 nM and 316 nM and 126 nM | Potency [13] 6.31 µM and 7.94 µM and 1.58 µM
-0.579%: max response ([19]; measured here: lipid channel max response)
-0.0145%: max response ([19]; measured here: cell count channel max response)
